Laboratory results published in PubChem BioAssay AID602248 (The Scripps Research Institute Molecular Screening Center, 2012).
Out of some 360,000 compounds screened, about 1,700 (0.47%) were called active. No stated cut-off is given here; in the data, active means activation above about 15%; inactive means the rest. Shown is part of a subset that was picked to be rich in actives.

assay: counter-screen for M1 agonists: effect in parental CHO-K1 cells (AID 602248); conditions: Fluo-8 calcium fluorescence, at 3 µM, hits give high values, scaled to maximal ATP response, vehicle zero;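 further: untransfected CHO-K1 host cells lacking M1 receptor as counterscreen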

| SMILES | activation |
| --- | --- |
| CN(C(=O)CC1C(=O)NCCN1Cc1ccc2ccccc2c1)C1CCOCC1 (stereo not drawn) | 0.91% (inactive) |
| O=C(CC(=O)N/N=C\c1cccc(Cl)c1Cl)NCc1ccccc1 | 6.61% (inactive) |
| COc1ccc(/C(N)=N/OC(=O)CCCc2ccccc2)cc1 | -0.55% (inactive) |
| COc1ccc(Cl)cc1S(=O)(=O)N1CCC(O)(c2ccc(Cl)cc2)CC1 | 0.66% (inactive) |
| O=c1c2ccccc2c(-c2ccc(Br)cc2)nn1Cc1ccccc1 | 0.4% (inactive) |
| COc1ccc(C(=O)NC(=S)NNC(=O)CCc2ccccc2)cc1 | 21.1% (active) |
| CCNC(=O)N1CCN(S(=O)(=O)c2ccc3c(c2)OCCCO3)CC1 | 1.28% (inactive) |
| NS(=O)(=O)c1ccc(NC(=O)COC(=O)c2c3c(nc4ccccc24)/C(=C\c2ccc4c(c2)OCO4)CCC3)cc1 | 17.2% (active) |
| CCCCN1C(=O)C(=O)N(CC(=O)Nc2cccc(C(C)=O)c2)C1=O | -0.29% (inactive) |
| Cc1ccc(-c2nn(-c3ccccc3)cc2C(=O)NCCCN2CCCC2=O)cc1 | 0.65% (inactive) |
| C1CC1Cc1noc(CN2CCN(CC3CC3)CC2)n1 | 1.05% (inactive) |
| COc1ccc(CCNS(=O)(=O)c2ccc(Cl)s2)cc1OC | 0.5% (inactive) |
| CCOC(=O)C1(Cc2cccc(OC)c2)CCN(C(C)CC(C)(C)O)CC1 (stereo not drawn) | 13.4% (inactive) |
| CNC[C@H]1OCc2cnnn2CCCC(=O)N([C@H](C)CO)C[C@@H]1C | 0.47% (inactive) |
| COCCCNC(=S)NC(=O)c1ccc([N+](=O)[O-])cc1 | 0.19% (inactive) |
| Cc1cc(F)ccc1S(=O)(=O)Nc1ncnc2scc(-c3ccc(F)cc3)c12 | 0.74% (inactive) |
| CC(NC(=S)Nc1ccc(OC(F)F)cc1)c1ccc(F)cc1 (stereo not drawn) | 18.2% (active) |
| CCCc1ccc(OCC(=O)NNC(=S)NC(=O)c2ccco2)cc1 | 7.19% (inactive) |
| CC(=O)c1cccc(NC(=O)[C@@H](NC(N)=O)C(C)C)c1 | -0.09% (inactive) |
| Cc1ccc(S(=O)(=O)N(C)CC(=O)NCCc2c[nH]c3ccccc23)cc1 | 6.95% (inactive) |

| SMILES | activation |
| --- | --- |
| CC(=O)c1ccc(NC(=S)NC(=O)CC(C)C)cc1 | 16.1% (active) |
| CS(=O)(=O)N(CC(=O)Nc1ccc(F)cc1F)c1cccc([N+](=O)[O-])c1 | 0.11% (inactive) |
| COc1ccc(-c2[nH]ncc2CN(C)Cc2c(C)n[nH]c2C)c(OC)c1 | 1.07% (inactive) |
| Cc1cc2oc(=O)cc(CN3CCN(S(=O)(=O)c4cccs4)CC3)c2cc1C(C)C | 1.53% (inactive) |
| CN(C)c1ccc(CSc2ccccc2)cc1 | -0.35% (inactive) |
| O=C(OCc1ccccc1)N1CCC2CC1c1ccc(-c3ccc4c(c3)OCO4)cc12 (stereo not drawn) | 1.17% (inactive) |
| CSc1c(SCc2ccccc2)cnn(Cc2ccccc2)c1=O | 18.2% (active) |
| CCCCC(=O)NNC(=S)NC(=O)C(c1ccccc1)c1ccccc1 | 86% (active) |
| CCOC(=O)C1CCN(Cc2nnc(-c3cccc(Br)c3)o2)CC1 | 16.3% (active) |
| Cc1onc(-c2ccccc2)c1C(=O)N1CCN(S(=O)(=O)c2ccccc2C(F)(F)F)CC1 | 0.62% (inactive) |
| O=C(NNC(=S)NC(=O)c1cn(-c2ccccc2)nc1-c1ccccc1)c1ccncc1 | 29.6% (active) |
| COc1ccccc1CCC(=O)NNC(=O)c1ccncc1 | 0.44% (inactive) |
| CN1C(=O)c2cccc3c(N)ccc(c23)C1=O | 28.8% (active) |
| COc1cc(OC)cc(C(=O)NNC(=O)CCOc2ccccc2OC)c1 | 0.49% (inactive) |
| O=C(CSc1nnc(CN2CCCC2)n1-c1ccc(F)cc1)c1ccc2c(c1)OCO2 | 1.52% (inactive) |
| Cn1nnc(NC(=S)NC(=O)c2ccccc2)n1 | 0.43% (inactive) |
| CCOc1ccc(CC(=O)NC2CCN(Cc3ccccc3)CC2)cc1 | 0.21% (inactive) |
| O=C(Nc1cccc(Cl)c1)Nc1ccccc1NS(=O)(=O)c1cccs1 | 15.3% (active) |
| COc1ccc(S(=O)(=O)N2CCOCC2)c(C)c1C | 0.55% (inactive) |
| O=C(O)c1cc2c(cc1NC(=O)c1c(F)cccc1Cl)OCCCO2 | 0.67% (inactive) |

| SMILES | activation |
| --- | --- |
| CC1CCC2(CC1)NC(=O)N(CC(=O)c1ccc3c(c1)OCO3)C2=O (stereo not drawn) | 1.72% (inactive) |
| CN(C(=O)CN1C(=O)NC(C)(CCc2ccccc2)C1=O)c1ccccc1 (stereo not drawn) | 1.76% (inactive) |
| COc1ccccc1N1CCN(c2ncnc3sc(C)c(-c4ccccc4)c23)CC1 | 0.5% (inactive) |
| COc1ccc(-c2c(-c3ccc(OC)cc3O)nc(C)nc2C(F)(F)F)cc1 | -0.31% (inactive) |
| COc1cc(OC)cc(C(=O)OCC(=O)Nc2sccc2C(N)=O)c1 | 9.07% (inactive) |
| Cc1nn(CCOc2ccccc2)c(=O)n1-c1ccccc1F | 0.58% (inactive) |
| O=C(Nc1nnc(C2CC2)s1)c1ccccn1 | 0.38% (inactive) |
| COc1ccc2c(c1)[C@H]1[C@H](CO2)[C@H](c2ccccc2)[C@]2(C)C(=O)Nc3cc(F)c(F)cc3C(=O)N12 | 0.27% (inactive) |
| CC(=O)c1c(C)[nH]c(C(=O)COC(=O)c2cccc(S(=O)(=O)N(C)c3ccccc3)c2)c1C | 17.5% (active) |
| CC1(c2ccc(Cl)cc2)NC(=O)N(CC(=O)c2ccc3c(c2)OCO3)C1=O (stereo not drawn) | 16.4% (active) |
| COc1cc(C(=O)OCc2cc(=O)n3ccsc3n2)ccc1OC(C)C | 1.63% (inactive) |
| NS(=O)(=O)c1ccc(NC(=O)COC(=O)CCc2c[nH]c3ccccc23)cc1 | 2.12% (inactive) |
| CCC(CC)C(=O)Nc1c2c(nn1-c1ccc(C)cc1)CS(=O)(=O)C2 | -0.47% (inactive) |
| COc1cccc(CNc2nc(NCc3ccccc3OC)nc3ccsc23)c1 | 8.82% (inactive) |
| Cc1scc(C(=O)NNC(=S)NCc2ccccc2)c1C | 1.16% (inactive) |
| c1ccc(C(=NNc2nc3ccccc3s2)c2ccccn2)cc1 | 15.9% (active) |
| CCCc1c(C(=O)N/N=C(\C)CCc2ccc(OC)cc2)nnn1-c1nonc1N | 0.32% (inactive) |
| CSc1nc(C)nc2c1c(=O)n(C)c(=O)n2C | -0.23% (inactive) |
